The nature of experiment [1]: viability loss with induced miR-34 in A549 – imaging, A549 dox-inducible miR-34, nuclei and caspase counts, primary screen (AID 1347080). Conditions: A549 miR-34 inducible, Hoechst nuclei count, 48 h.
Experiment [2] in a line: growth inhibition of DIPG cells – cell-based, MIPE5.0 library, qHTS (AID 1347068; cut-off not given, nearly all actives have IC50 up to about 30 µM). Particulars: SU-DIPG-XXV viability.
Experiment [3] can be described thus: MELAS cybrid and Rieske KO viability enhancers – cell-based, MELAS cybrids, Rieske KO mouse fibroblasts, CellTiter-Glo, primary screen (AID 1508586;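 active = mean z-score across replicates of 1.96 or higher in either the MELAS or the Rieske mutant cell line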;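 note: z relative to plate mean and SD of compound and empty wells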). Conditions: low glucose.
The nature of experiment [4]: growth inhibition of DIPG cells – cell-based, MIPE4.0 library, CellTiter-Glo luminescence, qHTS (AID 1347066; cut-off not given, nearly all actives have AC50 up to about 30 µM;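 note: cells exposed to compound for 48 hours before readout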). Conditions: SU-DIPG-VI viability, CellTiter-Glo ATP luminescence.
Experiment [5] is described as follows: JHH-DIPG-1 glioma cell viability, MIPE5.0 library, CellTiter-Glo luminescence, qHTS (AID 1347067; cut-off not given, nearly all actives have AC50 up to about 26 µM;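 note: cells exposed to compound for 48 hours before readout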). Conditions: JHH-DIPG-1 glioma viability, CellTiter-Glo ATP luminescence.
Experiment [6] can be described thus: P. berghei load reduction in hepatocytes – cell-based, HepG2, luciferase luminescence, HepG2 viability, primary screen (AID 624349; in the data active = parasite load remaining mostly below about 12%, no sharp cut-off; inactive = mostly above about 10%;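 note: 100% = mean of DMSO negative control wells on the same plate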). Conditions: P. berghei liver stage in HepG2, luciferase luminescence, concentration not given here; parasite load remaining: stronger effect = lower value; viability: measured here: HepG2 viability without parasites.
Experiment [7] can be described thus: viability loss in pontine glioma line – cell-based, SU-DIPG-IV, MIPE4.0, CellTiter-Glo, qHTS, dose response (AID 1347063; cut-off not given, nearly all actives have AC50 up to about 30 µM;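 note: compound exposure lasted 48 hours before the viability readout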). Particulars: CellTiter-Glo ATP luminescence. A general note: Cellular ATP, detected with luciferase, serves as a proxy for viable cell number.
Experiment [8] can be described thus: viability loss in pontine glioma line – cell-based, SU-DIPG-XXV, MIPE5.0, CellTiter-Glo, qHTS, dose response (AID 1347065; cut-off not given, nearly all actives have AC50 up to about 26 µM;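 note: cells exposed to compound for 48 hours before ATP readout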). Particulars: CellTiter-Glo ATP luminescence.
Experiment [9] in a line: viability loss in pontine glioma line – cell-based, SU-DIPG-XIII, MIPE5.0, CellTiter-Glo, qHTS, dose response (AID 1347064; cut-off not given, nearly all actives have AC50 up to about 23 µM). Particulars: CellTiter-Glo ATP luminescence.
The mark [10] stands for this setting: stronger effect = lower value, cell number ratio, induced over uninduced.
[11] abbreviates: measured here: relative caspase fold change +Dox/-Dox.
[12] abbreviates: measured here: total cells with miR-34 induction, stronger effect = lower value.
Where [13] appears, read: measured here: total cells without miR-34 induction.
[14] abbreviates: MELAS cybrid survival, CellTiter-Glo 48 h, stronger effect = higher value.
Setting [15] is: Rieske KO mouse fibroblast survival, CellTiter-Glo 72 h.

Each structure is given as a SMILES string. Records with an inconclusive call do not appear. Calls of active or inactive are those of the source.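 Rule for the calls, unless noted: active = compounds whose cell count with miR-34 switched on is under 0.7 times the count with it off; inactive = the rest.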

Turning to `COc1ccc(S(=O)(=O)N(CCO)c2ccccc2CN(C)C/C=C/c2ccc(Cl)cc2)cc1`, the fold change is 1.03 (inactive) in [1] (setting [10]) and 1.21 in experiment [1] (setting [11]). Further, the results for the cell count in experiment [1] (setting [12]) and in [1] (setting [13]) were 5240 and 5100, respectively.
As to `CCCCCc1cc(O)c2c(c1)OC(C)(C)[C@@H]1CCC(C(=O)O)=CC21` (some centres undefined), the results for the fold change in experiment [1] (stronger effect = lower value) and in [1] (setting [11]) were 0.953 (inactive) and 1.25, respectively. Further, the figures for the cell count in [1] (setting [12]) and in [1] (setting [13]) were 5920 and 6210, respectively.
For `C[N+]1(C)[C@@H]2CC(OC(=O)C(CO)c3ccccc3)C[C@H]1[C@@H]1O[C@@H]12` (some centres undefined), in that order: 0.929 (inactive), 1.43, 8500 and 9160.
Consider `Cc1sc2c(c1C)C(c1ccc(Cl)cc1)=NC(CC(=O)Nc1ccc(O)cc1)c1nnc(C)n1-2` (centres undefined), for which, in experiment [2], the molecule was classed as inactive. In addition, the fold change in experiment [1] (setting [10]) was 0.898 (inactive); in experiment [1] (setting [11]), 0.692. Besides, the cell count is 4940 in [1] (setting [12]) and 5500 in experiment [1] (setting [13]). Besides, the z-score in experiment [3] (setting [14]) is -0.542 (inactive); in experiment [3] (setting [15]) it was -4.37.
With `CN[C@@H]1CC2OC(C)([C@@H]1OC)n1c3ccccc3c3c4c(c5c6ccccc6n2c5c31)C(=O)NC4` (some centres undefined), the values for the fold change in experiment [1] (stronger effect = lower value) and in [1] (setting [11]) were 0.831 (inactive) and 0.918, respectively. Besides, the figures for the cell count in [1] (setting [12]) and in [1] (setting [13]) were 692 and 832, respectively.
Consider `C[C@H]1[C@@H](C(=O)C[C@H]2O[C@@H]3O[C@]4(C)CC[C@H]5[C@H](C)CC[C@@H]([C@H]2C)[C@@]35OO4)O[C@@H]2O[C@]3(C)CC[C@H]4[C@H](C)CC[C@@H]1[C@@]24OO3`, for which the result in experiment [4] was inactive.
For the molecule `Cc1sc2c(c1C)C(c1ccc(Cl)cc1)=NC(CC(N)=O)c1nnc(C)n1-2` (centres undefined), the result in experiment [5] and in experiment [2] was inactive. The fold change is 0.978 (inactive) in [1] (setting [10]) and 0.427 in [1] (setting [11]). Also, the cell count in [1] (setting [12]) worked out at 5420; in [1] (setting [13]), 5540. Also, the z-score in [3] (setting [14]) was 0.425 (inactive); in experiment [3] (setting [15]), -3.88.
The viability is a read-out of living cells in per cent, often relative to untreated cells. A word on the AC50: it is the concentration at which the activity in the assay is half-maximal. On to `O=c1[nH]c2ccccc2n1C1CCN(Cc2ccc(-c3[nH]c4cc5ncnc5cc4nc3-c3ccccc3)cc2)CC1`, for which the parasite load remaining in [6] was 45.5% (inactive). Further, the viability in experiment [6] was 115%. The figures for the AC50 in experiment [7], in [8] and in experiment [4] were 16.6 µM (active), 23.5 µM (active) and 14.8 µM (active), respectively.
In the case of `CCCCC/C=C\C/C=C\C/C=C\C/C=C\CCCCOC(CO)CO`, the fold change is 0.983 (inactive) in experiment [1] (setting [10]) and 0.95 in [1] (setting [11]). The cell count stood at 5720 in experiment [1] (setting [12]) and 5810 in experiment [1] (setting [13]).
Regarding `CN=C(NS(=O)(=O)c1ccc(Cl)cc1)N1C[C@@H](c2ccccc2)C(c2ccc(Cl)cc2)=N1`, the fold change in experiment [1] (setting [10]) was 0.663 (active); in [1] (setting [11]) it was 0.468. The figures for the cell count in experiment [1] (setting [12]) and in [1] (setting [13]) were 3940 and 5940, respectively.
For the molecule `CC(C)(NC(=O)O[C@@H]1CN2CCC1CC2)c1csc(-c2ccc(F)cc2)n1`, the outcome in [9], in experiment [8], in experiment [5] and in experiment [2] was inactive.
Turning to `c1cc2ccsc2c(N2CCNCC2)n1`, the fold change in experiment [1] (setting [10]) was 0.937 (inactive); in experiment [1] (setting [11]), 0.656. In addition, the cell count in experiment [1] (setting [12]) is 5170; in experiment [1] (setting [13]), 5520.
`C[C@H](Nc1ncnc2nc[nH]c12)c1nc2ccc(F)cc2c(=O)n1-c1ccccc1`: in experiment [8], the AC50 was 14.8 µM (active). Moreover, the call in [2] was inactive.
As for `C[C@@H]1CC([C@H](O)CC2CC(=O)NC(=O)C2)C(=O)[C@@H](C)C1` (some centres undefined), the fold change in experiment [1] (stronger effect = lower value) was 1.01 (inactive); in experiment [1] (setting [11]), 1.96. The cell count came out at 1800 in experiment [1] (setting [12]) and 1780 in [1] (setting [13]).
For `C[C@@H](C1CC[C@@]2(O)C3=CC(=O)[C@@H]4C[C@@H](O)[C@@H](O)C[C@]4(C)[C@H]3CC[C@]12C)[C@H](O)CCC(C)(C)O` (some centres undefined), the outcome in experiment [9], in [8] and in [5] was inactive.
Regarding `CCCCCCC(=O)O[C@H]1CC[C@H]2[C@@H]3C[C@@H](O)C4=CC(=O)CC[C@]4(C)[C@H]3CC[C@]12C`, the fold change was 0.966 (inactive) in experiment [1] (stronger effect = lower value) and 0.446 in [1] (setting [11]). Besides, the cell count came to 5500 in experiment [1] (setting [12]) and 5700 in experiment [1] (setting [13]).
As to `Cc1c(C(=O)Nc2cccc(C(F)(F)F)c2)cc(-c2ccccc2)n1CCCN1CCOCC1`, in experiment [7], the AC50 is 18.7 µM (active). In [9], the molecule was called inactive.
Regarding `CCCCCCC(C)(C)c1cc(OC)c2c(c1)OC(C)(C)[C@@H]1CC=C(C)C[C@@H]21`, the fold change in [1] (stronger effect = lower value) was 1.09 (inactive); in [1] (setting [11]), 0.441. Also, the cell count in [1] (setting [12]) is 6970; in experiment [1] (setting [13]), 6400.
Consider `CCCCC/C=C\C/C=C\C/C=C\C/C=C\CCCC(=O)Nc1cccc(O)c1`, for which the values for the fold change in [1] (setting [10]) and in experiment [1] (setting [11]) were 0.942 (inactive) and 0.281, respectively. For the same molecule, the cell count in experiment [1] (setting [12]) worked out at 5390; in experiment [1] (setting [13]), 5720.
For `CN=C(NS(=O)(=O)c1ccc(Cl)cc1)N1C[C@H](c2ccccc2)C(c2ccc(Cl)cc2)=N1`, in that order: 0.982 (inactive), 1.16, 5510 and 5610.
As to `CC(=O)N1N=C(c2ccc(N)cc2)c2cc3c(cc2C[C@H]1C)OCO3`, the molecule was classed as inactive in experiment [9], in [8], in experiment [5] and in experiment [2].
Regarding `CCCC[C@@H](C)C(OC(=O)C[C@@H](CC(=O)O)C(=O)O)C(C[C@@H](C)C[C@H](O)CCCC[C@@H](O)C[C@H](O)[C@H](C)N)OC(=O)C[C@@H](CC(=O)O)C(=O)O` (some centres undefined), the fold change is 0.933 (inactive) in experiment [1] (setting [10]) and 0.809 in experiment [1] (setting [11]). Further, the cell count in experiment [1] (setting [12]) was found to be 5390; in experiment [1] (setting [13]) it was 5780.
For `CCCCC/C=C\C/C=C\C/C=C\C/C=C\CCCC(=O)N[C@@H](C)C(=O)O`, in that order: 0.941 (inactive), 1.84, 5770 and 6140.
As to `O=NN(O)N1CCC[C@H]1C(=O)O`, the fold change in experiment [1] (setting [10]) is 0.944 (inactive); in experiment [1] (setting [11]), 1.07. For the same molecule, the cell count in experiment [1] (setting [12]) is 5740; in experiment [1] (setting [13]), 6080.
For `CCCCC/C=C\C/C=C\C/C=C\C/C=C\CCC(C)C(=O)NCCF` (centres undefined), the fold change in [1] (setting [10]) is 1.05 (inactive); in experiment [1] (setting [11]) it was 1.21. Besides, the cell count worked out at 5220 in [1] (setting [12]) and 4990 in experiment [1] (setting [13]).
Take `CCNC(=O)CC1N=C(c2ccc(Cl)cc2)c2cc(OC)ccc2-n2c(C)nnc21` (centres undefined): the AC50 in experiment [7] is 16.6 µM (active). The molecule was classed as inactive in experiment [9], in experiment [8], in [5] and in experiment [2]. For the same molecule, the fold change in [1] (setting [10]) was 0.886 (inactive); in experiment [1] (setting [11]) it was 0.522. In addition, the cell count in [1] (setting [12]) is 5810; in experiment [1] (setting [13]) it was 6550. In addition, the z-score is 0.755 (inactive) in [3] (setting [14]) and -2.99 in experiment [3] (setting [15]).
For `Cn1c2cccc(=O)c-2nc2ccccc21`, the figures for the fold change in experiment [1] (setting [10]) and in experiment [1] (setting [11]) were 1.03 (inactive) and 0.698, respectively. Also, the results for the cell count in [1] (setting [12]) and in experiment [1] (setting [13]) were 3390 and 3310, respectively.
Turning to `COc1ccc(/C=C\c2cc(OC)cc(OC)c2)cc1`, the fold change in experiment [1] (setting [10]) is 1.08 (inactive); in experiment [1] (setting [11]), 1.44. Moreover, the cell count was 1220 in [1] (setting [12]) and 1130 in experiment [1] (setting [13]).
